Drawing on ChEMBL document CHEMBL1961873, “Compounds: GSK PKIS; Assays: Nanosyn kinase panel” (2012), this text covers inhibition for 7 compounds.

The inhibition is the drop in the measured response relative to a control, in per cent.

Test [1] deals with Tyrosine-protein kinase ABL1 (Homo sapiens), P00519 [T315I]. The conditions noted are these: at 1 µM.
Test [2] concerns Tyrosine-protein kinase ABL1 (Homo sapiens), P00519 [Y253F]. The conditions noted are these: at 0.1 µM.
Test [3] has the same test system. The conditions noted are these: at 1 µM.
The target of test [4] is Tyrosine-protein kinase ABL1 (Homo sapiens) (UniProt P00519). The conditions noted are these: at 0.1 µM.
Test [5] shares this target. As to conditions: at 1 µM.
For test [6], the target named is ALK tyrosine kinase receptor (Homo sapiens) (UniProt Q9UM73). The conditions noted are these: at 0.1 µM.
For test [7] the target is unchanged. The conditions noted are these: at 1 µM.
In test [8] the target is Tyrosine-protein kinase ABL2 (Homo sapiens) (UniProt P42684). As to conditions: at 0.1 µM.
For test [9] the target is unchanged. The conditions noted are these: at 1 µM.
Test [10] concerns the target Tyrosine-protein kinase receptor UFO (Homo sapiens) (UniProt P30530). As to conditions: at 0.1 µM.
Test [11] shares this target. The conditions noted are these: at 1 µM.
Test [12] deals with Tyrosine-protein kinase Blk (Homo sapiens) (UniProt P51451). The conditions noted are these: at 0.1 µM.
Test [13] shares this target. The conditions noted are these: at 1 µM.
The target in test [14] is T1, Cytoplasmic tyrosine-protein kinase BMX (Homo sapiens) (UniProt P51813).
T1 sequence (whole entry): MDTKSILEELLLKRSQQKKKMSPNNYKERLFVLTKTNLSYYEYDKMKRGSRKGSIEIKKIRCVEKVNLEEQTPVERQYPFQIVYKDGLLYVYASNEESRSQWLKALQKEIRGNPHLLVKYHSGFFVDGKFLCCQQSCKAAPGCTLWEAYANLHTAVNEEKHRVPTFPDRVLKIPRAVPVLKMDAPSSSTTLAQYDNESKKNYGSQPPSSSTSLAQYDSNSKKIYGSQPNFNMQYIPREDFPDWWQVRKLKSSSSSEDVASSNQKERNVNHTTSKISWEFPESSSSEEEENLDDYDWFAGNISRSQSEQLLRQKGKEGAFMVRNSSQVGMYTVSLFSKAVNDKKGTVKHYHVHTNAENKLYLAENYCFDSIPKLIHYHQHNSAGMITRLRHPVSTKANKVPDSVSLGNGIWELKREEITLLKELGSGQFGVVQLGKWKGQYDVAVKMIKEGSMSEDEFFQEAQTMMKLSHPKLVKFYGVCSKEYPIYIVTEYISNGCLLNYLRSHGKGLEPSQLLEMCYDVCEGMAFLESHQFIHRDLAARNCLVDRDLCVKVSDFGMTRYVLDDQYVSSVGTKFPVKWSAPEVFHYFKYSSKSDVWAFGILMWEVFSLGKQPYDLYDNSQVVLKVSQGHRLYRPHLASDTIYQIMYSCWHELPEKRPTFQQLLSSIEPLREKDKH
As to conditions: at 0.1 µM.

The target in test [15] is T1, Cytoplasmic tyrosine-protein kinase BMX (Homo sapiens). As to conditions: at 1 µM.
Test [16] has as its target Protein-tyrosine kinase 6 (Homo sapiens) (UniProt Q13882). As to conditions: at 0.1 µM.
Test [17] shares this target. The conditions noted are these: at 1 µM.
Test [18] concerns the target Tyrosine-protein kinase BTK (Homo sapiens) (UniProt Q06187). The conditions noted are these: at 0.1 µM.
Test [19] has the same target. The conditions noted are these: at 1 µM.
Test [20] concerns the target Tyrosine-protein kinase CSK (Homo sapiens) (UniProt P41240). As to conditions: at 0.1 µM.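 Note: value given is the averaged percent inhibition of CSK kinase activity, from the GSK PKIS kinase inhibitor set screening panel.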

ALK tyrosine kinase receptor (Homo sapiens), sequence (Q9UM73 19-1620 limits assumed): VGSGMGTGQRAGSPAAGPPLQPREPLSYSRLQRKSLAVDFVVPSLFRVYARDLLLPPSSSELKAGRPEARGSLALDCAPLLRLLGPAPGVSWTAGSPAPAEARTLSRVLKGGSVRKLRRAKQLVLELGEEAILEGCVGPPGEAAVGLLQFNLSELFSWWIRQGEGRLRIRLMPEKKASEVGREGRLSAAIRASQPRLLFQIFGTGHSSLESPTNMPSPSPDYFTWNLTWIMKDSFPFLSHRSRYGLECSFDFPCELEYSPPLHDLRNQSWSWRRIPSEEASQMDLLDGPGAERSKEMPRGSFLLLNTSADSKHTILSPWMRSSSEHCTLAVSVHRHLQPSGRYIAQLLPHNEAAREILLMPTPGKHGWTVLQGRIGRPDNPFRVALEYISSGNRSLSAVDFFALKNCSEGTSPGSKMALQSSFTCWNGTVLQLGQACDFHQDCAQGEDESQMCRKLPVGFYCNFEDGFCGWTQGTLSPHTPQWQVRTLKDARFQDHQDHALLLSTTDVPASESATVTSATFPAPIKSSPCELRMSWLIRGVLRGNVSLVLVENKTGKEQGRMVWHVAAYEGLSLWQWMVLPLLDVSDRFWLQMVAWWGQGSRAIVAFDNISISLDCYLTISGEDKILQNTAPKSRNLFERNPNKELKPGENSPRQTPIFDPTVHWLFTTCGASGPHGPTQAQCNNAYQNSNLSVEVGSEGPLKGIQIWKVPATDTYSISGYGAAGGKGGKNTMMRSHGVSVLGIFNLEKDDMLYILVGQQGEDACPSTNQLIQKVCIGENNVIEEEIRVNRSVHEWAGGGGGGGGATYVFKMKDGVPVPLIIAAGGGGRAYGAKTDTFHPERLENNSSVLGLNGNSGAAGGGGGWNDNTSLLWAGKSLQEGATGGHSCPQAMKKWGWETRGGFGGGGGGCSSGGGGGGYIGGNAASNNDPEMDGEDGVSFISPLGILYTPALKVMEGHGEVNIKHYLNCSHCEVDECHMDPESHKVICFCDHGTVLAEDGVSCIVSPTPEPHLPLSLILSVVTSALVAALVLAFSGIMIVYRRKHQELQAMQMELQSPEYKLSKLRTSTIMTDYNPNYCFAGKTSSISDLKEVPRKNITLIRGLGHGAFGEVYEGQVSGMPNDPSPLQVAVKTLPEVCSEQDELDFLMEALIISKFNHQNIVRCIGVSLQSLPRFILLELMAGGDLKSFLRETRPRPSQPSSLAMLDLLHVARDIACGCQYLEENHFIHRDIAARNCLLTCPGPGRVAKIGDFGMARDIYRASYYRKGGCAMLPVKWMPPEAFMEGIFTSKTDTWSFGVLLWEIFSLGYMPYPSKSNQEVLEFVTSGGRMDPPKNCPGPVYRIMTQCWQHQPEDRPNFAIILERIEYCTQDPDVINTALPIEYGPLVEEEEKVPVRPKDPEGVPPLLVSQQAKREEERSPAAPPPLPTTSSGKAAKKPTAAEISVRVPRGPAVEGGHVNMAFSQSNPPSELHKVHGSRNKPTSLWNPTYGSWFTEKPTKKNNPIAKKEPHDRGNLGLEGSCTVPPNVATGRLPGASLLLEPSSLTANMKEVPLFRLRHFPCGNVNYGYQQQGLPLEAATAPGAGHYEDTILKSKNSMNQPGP
Protein-tyrosine kinase 6 (Homo sapiens), sequence (Q13882 whole entry, looked up): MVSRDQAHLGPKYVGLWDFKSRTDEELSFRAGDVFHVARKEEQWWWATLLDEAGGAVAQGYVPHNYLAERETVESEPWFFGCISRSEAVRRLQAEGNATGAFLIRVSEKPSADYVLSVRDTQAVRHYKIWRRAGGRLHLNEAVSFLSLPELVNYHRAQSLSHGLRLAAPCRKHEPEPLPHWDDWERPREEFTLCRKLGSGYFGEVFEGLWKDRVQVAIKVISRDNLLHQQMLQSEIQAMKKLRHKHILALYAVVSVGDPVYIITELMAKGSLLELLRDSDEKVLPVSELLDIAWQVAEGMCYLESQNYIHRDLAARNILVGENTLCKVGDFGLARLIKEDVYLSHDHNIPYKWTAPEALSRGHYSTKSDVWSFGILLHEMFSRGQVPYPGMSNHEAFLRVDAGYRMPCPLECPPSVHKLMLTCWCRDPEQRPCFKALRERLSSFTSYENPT
Tyrosine-protein kinase BTK (Homo sapiens), sequence (Q06187 whole entry): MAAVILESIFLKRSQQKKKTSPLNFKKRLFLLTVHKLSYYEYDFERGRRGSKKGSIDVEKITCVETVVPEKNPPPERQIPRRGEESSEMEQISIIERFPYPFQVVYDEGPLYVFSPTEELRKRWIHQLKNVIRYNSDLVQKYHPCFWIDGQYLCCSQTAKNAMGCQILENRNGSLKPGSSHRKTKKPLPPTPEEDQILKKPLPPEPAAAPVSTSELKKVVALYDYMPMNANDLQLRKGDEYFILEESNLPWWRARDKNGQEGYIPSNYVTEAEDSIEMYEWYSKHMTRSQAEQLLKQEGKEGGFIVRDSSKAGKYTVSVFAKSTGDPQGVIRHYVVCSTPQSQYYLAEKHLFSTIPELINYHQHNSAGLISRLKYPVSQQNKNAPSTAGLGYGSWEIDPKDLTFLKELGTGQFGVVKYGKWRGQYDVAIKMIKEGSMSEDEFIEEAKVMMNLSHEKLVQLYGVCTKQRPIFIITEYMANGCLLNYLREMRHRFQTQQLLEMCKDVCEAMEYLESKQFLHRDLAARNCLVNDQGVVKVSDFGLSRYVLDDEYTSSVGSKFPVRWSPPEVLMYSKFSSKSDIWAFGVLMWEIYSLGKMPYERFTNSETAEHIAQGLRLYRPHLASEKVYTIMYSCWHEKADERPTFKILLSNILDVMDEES
Tyrosine-protein kinase CSK (Homo sapiens), sequence (P41240 2-450 limits assumed): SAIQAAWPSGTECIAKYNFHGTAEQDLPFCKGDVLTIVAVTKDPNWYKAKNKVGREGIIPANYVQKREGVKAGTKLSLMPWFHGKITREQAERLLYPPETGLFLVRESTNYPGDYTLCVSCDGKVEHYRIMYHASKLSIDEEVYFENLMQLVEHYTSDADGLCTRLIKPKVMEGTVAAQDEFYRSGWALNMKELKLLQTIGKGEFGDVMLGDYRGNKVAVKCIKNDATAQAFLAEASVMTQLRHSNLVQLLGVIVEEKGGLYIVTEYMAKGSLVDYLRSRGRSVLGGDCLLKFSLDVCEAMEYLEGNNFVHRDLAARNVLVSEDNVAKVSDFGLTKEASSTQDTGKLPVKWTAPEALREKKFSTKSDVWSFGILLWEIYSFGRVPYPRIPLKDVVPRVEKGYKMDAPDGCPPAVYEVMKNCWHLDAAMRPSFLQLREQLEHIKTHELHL
Tyrosine-protein kinase Blk (Homo sapiens), sequence (P51451 2-505 limits assumed): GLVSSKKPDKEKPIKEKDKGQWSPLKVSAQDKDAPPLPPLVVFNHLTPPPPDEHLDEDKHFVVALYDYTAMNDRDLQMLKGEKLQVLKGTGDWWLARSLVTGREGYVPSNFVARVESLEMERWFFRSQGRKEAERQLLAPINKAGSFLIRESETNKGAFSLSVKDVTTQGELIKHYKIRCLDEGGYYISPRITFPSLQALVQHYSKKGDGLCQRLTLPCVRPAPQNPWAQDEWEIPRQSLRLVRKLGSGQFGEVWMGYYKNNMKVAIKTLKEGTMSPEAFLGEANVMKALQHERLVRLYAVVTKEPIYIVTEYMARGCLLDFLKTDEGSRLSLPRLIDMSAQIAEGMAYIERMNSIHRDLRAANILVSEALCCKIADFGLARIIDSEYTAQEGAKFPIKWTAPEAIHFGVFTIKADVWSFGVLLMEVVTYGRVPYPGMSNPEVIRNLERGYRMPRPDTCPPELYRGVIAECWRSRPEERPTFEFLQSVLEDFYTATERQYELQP
Tyrosine-protein kinase receptor UFO (Homo sapiens), sequence (P30530 whole entry): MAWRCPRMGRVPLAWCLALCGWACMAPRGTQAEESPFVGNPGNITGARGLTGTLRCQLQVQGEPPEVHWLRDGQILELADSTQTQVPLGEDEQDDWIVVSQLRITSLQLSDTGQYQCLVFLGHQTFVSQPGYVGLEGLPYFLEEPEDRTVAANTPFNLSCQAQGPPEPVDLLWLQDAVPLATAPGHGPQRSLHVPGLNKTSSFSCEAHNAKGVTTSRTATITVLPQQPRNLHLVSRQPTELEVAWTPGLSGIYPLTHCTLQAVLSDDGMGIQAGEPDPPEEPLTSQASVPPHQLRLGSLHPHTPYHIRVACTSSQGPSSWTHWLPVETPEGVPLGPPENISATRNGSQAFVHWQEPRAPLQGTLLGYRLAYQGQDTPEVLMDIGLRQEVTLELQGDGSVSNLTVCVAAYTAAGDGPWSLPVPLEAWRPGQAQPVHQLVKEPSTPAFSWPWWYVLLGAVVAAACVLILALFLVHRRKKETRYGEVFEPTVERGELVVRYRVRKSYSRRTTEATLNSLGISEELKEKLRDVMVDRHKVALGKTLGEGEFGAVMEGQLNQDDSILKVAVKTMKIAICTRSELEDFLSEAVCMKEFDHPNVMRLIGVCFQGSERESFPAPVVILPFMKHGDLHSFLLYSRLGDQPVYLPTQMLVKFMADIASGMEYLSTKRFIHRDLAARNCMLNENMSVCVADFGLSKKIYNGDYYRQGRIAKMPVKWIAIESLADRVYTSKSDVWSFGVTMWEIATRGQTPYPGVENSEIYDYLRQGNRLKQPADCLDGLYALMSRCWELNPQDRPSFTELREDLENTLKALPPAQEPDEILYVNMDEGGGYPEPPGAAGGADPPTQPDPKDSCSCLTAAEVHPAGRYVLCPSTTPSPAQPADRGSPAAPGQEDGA

On to `CS(=O)(=O)CCNCc1ccc(-c2ccc3ncnc(Nc4ccc(OCc5cccc(C(F)(F)F)c5)cc4)c3c2)o1`, for which the inhibition in test [1] was 2.39%; in test [2], 2.96%; in test [3], 3.54%; in [4] it was 6.46%; in test [5], 8.69%; in test [6] it was 3%. Also, the inhibition in test [7] is 5.12%; in test [8] it was 4.21%; in [9], 8.35%; in [10], -6.74%; in test [11], -5.12%; in [12] it was 2.51%. The inhibition in [13] is 6.32%; in [14], 3.21%; in test [15] it was 6.44%; in test [16], 2.67%; in test [17] it was 3.19%; in test [18], -2.4%. Besides, the inhibition in [19] turned out to be 0.46%; in test [20], 2.05%.

For the compound `CNC(=O)c1ncccc1Nc1nc(Nc2cc3c(cc2OC)CCCN3C(=O)CN(C)C)nc2[nH]ccc12`, the inhibition in test [1] was determined as 2.23%; in [2] it was 3.84%; in [3] it was 3.74%; in [4], 4.98%; in [5], 7.6%; in [6], 94.4%. Further, the inhibition in [7] was 90.8%; in [8], 2.06%; in test [9] it was 5.83%; in test [10] it was 10.8%; in test [11], 53.5%; in test [12], 2.8%. Also, the inhibition in [13] is 7.25%; in [14] it was 3.62%; in test [15], 4.96%; in test [16], 4%; in [17], 6.37%; in test [18] it was 0.46%. The inhibition in [19] was 1.22%; in [20] it was 2.99%.

On to `COc1cc2c(cc1Nc1nc(Nc3cccc(F)c3C(N)=O)c3cc[nH]c3n1)N(C(=O)CN1CCN(C(C)C)CC1)CC2`, for which the inhibition in test [1] is 2.05%; in [2] it was -2.26%; in test [3], 1.07%; in [4], -1.27%; in [5] it was -0.09%; in [6], 62.8%. Moreover, the inhibition in test [7] was 82.3%; in test [8] it was -1.03%; in test [9], -1.11%; in [10], -1.56%; in test [11], 2.45%; in test [12], -0.36%. Also, the inhibition in test [13] is -0.42%; in test [14] it was 2.26%; in test [15], 3.16%; in test [16] it was -1.33%; in test [17], 3.54%; in test [18] it was -0.03%. Besides, the inhibition is -1.36% in test [19] and -1.06% in test [20].

For `CCS(=O)(=O)c1ccc(OC)c(Nc2ncc(-c3cccc(C(C)=O)c3)o2)c1`, the inhibition amounted to 8.41% in test [1]; 25.4% in [2]; 72.3% in test [3]; 13.4% in [4]; 60.2% in test [5]; 2.32% in test [6]. In addition, the inhibition in test [7] is 2.87%; in test [8], 13%; in test [9] it was 60.8%; in test [10], -3.14%; in test [11] it was -3.61%; in [12], 4.6%. The inhibition in [13] is 35.6%; in test [14], -2.05%; in test [15], 15.7%; in [16], 4.59%; in [17], 18.7%; in [18], 2.71%. For the same compound, the values for the inhibition in test [19] and in test [20] were 8.89% and 2.68%, respectively.

For `COc1cc(N2CCN(C(C)C)CC2)ccc1Nc1nc(Nc2cccc(F)c2C(=O)O)c2cc[nH]c2n1`, the inhibition amounted to 7.98% in test [1]; 4.3% in test [2]; 5.73% in test [3]; 5.38% in [4]; 5.63% in test [5]; 68.1% in test [6]. Besides, the inhibition stood at 80.7% in [7]; 4.02% in test [8]; 5.35% in test [9]; 2.71% in test [10]; 37.3% in [11]; 2.92% in test [12]. Also, the inhibition is 4.31% in test [13]; 2.19% in test [14]; 4.13% in [15]; 4.63% in test [16]; 8.17% in test [17]; -0.37% in test [18]. In addition, the inhibition in test [19] is 0.06%; in [20], 5.06%.

`NS(=O)(=O)c1ccc(N/N=C2\C(=O)Nc3cccc(CCc4ccncc4)c32)cc1`: the inhibition worked out at 6.34% in test [1]; 3.29% in [2]; 8.15% in test [3]; 3.11% in test [4]; 4.4% in test [5]; 1.31% in [6]. Besides, the inhibition in test [7] is 4.47%; in test [8] it was 2.11%; in [9], 3.55%; in test [10] it was -0.12%; in test [11] it was 0.32%; in test [12], 4.33%. The inhibition in test [13] is 10.4%; in test [14] it was 3.67%; in test [15] it was 4.79%; in test [16], -0.69%; in [17], -1.07%; in [18] it was 0.17%. The inhibition is 0.16% in test [19] and 1.04% in [20].

As to `Cc1c2ccc(N(C)c3ccnc(Nc4cccc(S(N)(=O)=O)c4)n3)cc2nn1C`, the inhibition in test [1] amounted to 52.2%; in test [2], 43.4%; in [3] it was 83.3%; in [4] it was 16.7%; in test [5], 64.5%; in test [6], 1.38%. Moreover, the inhibition in [7] is 18.8%; in [8], 19.5%; in test [9], 62.8%; in test [10] it was -8.43%; in test [11] it was 1.26%; in [12], 5.04%. Further, the inhibition in test [13] is 56.5%; in test [14], -1.19%; in test [15], 17%; in test [16], 13.8%; in test [17], 51.2%; in [18], -2.88%. The inhibition in test [19] stood at 1.31%; in test [20] it was 5.79%.
